Test results taken from PubChem BioAssay AID1159580 (chemical genetic matrix, 2015).
Out of some 5,500 compounds screened, about 2,000 (36%) were called active. Inconclusive results (about 18%) are left out. The list shows a part of the results. A number with no mark means an inactive call. Rule as the data show it: active = normalized growth mostly below about 0.91 (no sharp cut-off); inconclusive = no clear call, values can overlap the other calls; inactive = mostly above about 0.92.

Assay: chemical genetic growth profiling, strain panel (AID 1159580);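 also: tested at 20 µM; growth read once vehicle control cultures reached saturation at 30 °C; 1 = growth at the plate median or of vehicle wells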
Settings: growth OD

Q: With `C[C@H](CCC(=O)O)[C@H]1CCC2C3C(CC[C@@]21C)[C@@]1(C)CC[C@@H](O)C[C@H]1C[C@@H]3O` (stereo partly specified) as the compound, how does the normalized growth (S. cerevisiae deletion strains, locus YKL009W, strain mrt4, stronger effect = lower value) read?
A: Its normalized growth is 0.807 (active).

Q: And the normalized growth (S. cerevisiae deletion strains, locus YKL068W, stronger effect = lower value)?
A: The normalized growth was 0.989.

Q: And the normalized growth (S. cerevisiae deletion strains, locus YKL085W, strain MDH1 (second series), stronger effect = lower value)?
A: The normalized growth was 0.953.

Q: And the normalized growth (S. cerevisiae deletion strains, locus YKL085W, strain MDH1, stronger effect = lower value)?
A: Its normalized growth is 0.953.

Q: And the normalized growth (S. cerevisiae deletion strains, locus YKL160W, strain elf1, stronger effect = lower value)?
A: The normalized growth was 0.977.

Q: And the normalized growth (S. cerevisiae deletion strains, locus YKL190W, strain CNB1, stronger effect = lower value)?
A: Its normalized growth is 0.99.

Q: What about the normalized growth (S. cerevisiae deletion strains, locus YKR001C, strain vps1, stronger effect = lower value) of the same compound?
A: The normalized growth was 0.963.

Q: And the normalized growth (S. cerevisiae deletion strains, locus YKR026C, strain gcn3, stronger effect = lower value)?
A: The normalized growth was 0.997.

Q: What about the normalized growth (S. cerevisiae deletion strains, locus YKR091W, strain srl3, stronger effect = lower value) of the same compound?
A: The normalized growth was 0.99.

Q: What about the normalized growth (S. cerevisiae deletion strains, locus YLL001W, strain dnm1, stronger effect = lower value) of the same compound?
A: The normalized growth was 0.953.

Q: And the normalized growth (S. cerevisiae deletion strains, locus YLL026W, stronger effect = lower value)?
A: Its normalized growth is 0.987.

Q: And the normalized growth (S. cerevisiae deletion strains, locus YLL041C, strain sdh2, stronger effect = lower value)?
A: The normalized growth was 1.

Q: What about the normalized growth (S. cerevisiae deletion strains, locus YLR027C, strain aat2, stronger effect = lower value) of the same compound?
A: The normalized growth was 0.983.

Q: And the normalized growth (S. cerevisiae deletion strains, locus YLR039C, strain RIC1, stronger effect = lower value)?
A: Its normalized growth is 0.828.

Q: What about the normalized growth (S. cerevisiae deletion strains, locus YLR058C, strain SHM2, stronger effect = lower value) of the same compound?
A: The normalized growth was 0.984.

Q: And the normalized growth (S. cerevisiae deletion strains, locus YLR102C, strain apc9, stronger effect = lower value)?
A: The normalized growth was 0.972.

Q: And the normalized growth (S. cerevisiae deletion strains, locus YLR113W, strain HOG1, stronger effect = lower value)?
A: The normalized growth was 0.937.

Q: And the normalized growth (S. cerevisiae deletion strains, locus YLR221C, strain rsa3, stronger effect = lower value)?
A: The normalized growth was 1.05.

Q: And the normalized growth (S. cerevisiae deletion strains, locus YLR258W, strain gsy2, stronger effect = lower value)?
A: Its normalized growth is 1.02.

Q: And the normalized growth (S. cerevisiae deletion strains, locus YLR262C, strain YPT6 (second series), stronger effect = lower value)?
A: Its normalized growth is 0.795 (active).

Q: What about the normalized growth (S. cerevisiae deletion strains, locus YLR262C, strain YPT6, stronger effect = lower value) of the same compound?
A: Its normalized growth is 0.776.

Q: And the normalized growth (S. cerevisiae deletion strains, locus YLR268W, strain sec22, stronger effect = lower value)?
A: Its normalized growth is 0.929.

Q: And the normalized growth (S. cerevisiae deletion strains, locus YLR320W, strain mms22, stronger effect = lower value)?
A: Its normalized growth is 1.03.

Q: What about the normalized growth (S. cerevisiae deletion strains, locus YLR330W, strain CHS5, stronger effect = lower value) of the same compound?
A: The normalized growth was 0.996.

Q: What about the normalized growth (S. cerevisiae deletion strains, locus YLR342W, strain FKS1 (second series), stronger effect = lower value) of the same compound?
A: Its normalized growth is 0.965.

Q: What about the normalized growth (S. cerevisiae deletion strains, locus YLR342W, strain FKS1, stronger effect = lower value) of the same compound?
A: Its normalized growth is 0.946.

Q: What about the normalized growth (S. cerevisiae deletion strains, locus YLR357W, strain rsc2, stronger effect = lower value) of the same compound?
A: The normalized growth was 1.06.

Q: And the normalized growth (S. cerevisiae deletion strains, locus YLR370C, strain arc18, stronger effect = lower value)?
A: The normalized growth was 0.964.

Q: And the normalized growth (S. cerevisiae deletion strains, locus YLR371W, strain rom2, stronger effect = lower value)?
A: Its normalized growth is 0.987.

Q: And the normalized growth (S. cerevisiae deletion strains, locus YLR384C, strain iki3, stronger effect = lower value)?
A: Its normalized growth is 0.967.

Q: What about the normalized growth (S. cerevisiae deletion strains, locus YLR418C, strain cdc73, stronger effect = lower value) of the same compound?
A: The normalized growth was 0.965.

Q: What about the normalized growth (S. cerevisiae deletion strains, locus YML016C, strain PPZ1, stronger effect = lower value) of the same compound?
A: Its normalized growth is 0.978.

Q: What about the normalized growth (S. cerevisiae deletion strains, locus YML032C, strain rad52, stronger effect = lower value) of the same compound?
A: Its normalized growth is 0.95.

Q: And the normalized growth (S. cerevisiae deletion strains, locus YML120C, strain ndi1, stronger effect = lower value)?
A: Its normalized growth is 0.962.

Q: What about the normalized growth (S. cerevisiae deletion strains, locus YML124C, strain tub3, stronger effect = lower value) of the same compound?
A: The normalized growth was 0.986.

Q: What about the normalized growth (S. cerevisiae deletion strains, locus YMR058W, strain fet3, stronger effect = lower value) of the same compound?
A: The normalized growth was 0.997.

Q: What about the normalized growth (S. cerevisiae deletion strains, locus YMR078C, strain ctf18, stronger effect = lower value) of the same compound?
A: Its normalized growth is 0.972.

Q: What about the normalized growth (S. cerevisiae deletion strains, locus YMR125W, strain sto1, stronger effect = lower value) of the same compound?
A: The normalized growth was 1.03.

Q: What about the normalized growth (S. cerevisiae deletion strains, locus YMR129W, stronger effect = lower value) of the same compound?
A: The normalized growth was 0.988.

Q: And the normalized growth (S. cerevisiae deletion strains, locus YMR205C, strain PFK2, stronger effect = lower value)?
A: The normalized growth was 0.985.

Q: What about the normalized growth (S. cerevisiae deletion strains, locus YMR223W, strain ubp8, stronger effect = lower value) of the same compound?
A: The normalized growth was 1.

Q: What about the normalized growth (S. cerevisiae deletion strains, locus YMR231W, strain pep5, stronger effect = lower value) of the same compound?
A: Its normalized growth is 0.959.

Q: And the normalized growth (S. cerevisiae deletion strains, locus YMR263W, strain SAP30, stronger effect = lower value)?
A: Its normalized growth is 1.

Q: What about the normalized growth (S. cerevisiae deletion strains, locus YMR307W, strain GAS1, stronger effect = lower value) of the same compound?
A: Its normalized growth is 0.88.

Q: And the normalized growth (S. cerevisiae deletion strains, locus YNL067W, strain RPL9B, stronger effect = lower value)?
A: The normalized growth was 0.972.

Q: And the normalized growth (S. cerevisiae deletion strains, locus YNL071W, strain lat1, stronger effect = lower value)?
A: The normalized growth was 1.01.

Q: And the normalized growth (S. cerevisiae deletion strains, locus YNL128W, strain TEP1, stronger effect = lower value)?
A: Its normalized growth is 0.99.

Q: And the normalized growth (S. cerevisiae deletion strains, locus YNL153C, strain GIM3, stronger effect = lower value)?
A: Its normalized growth is 1.

Q: And the normalized growth (S. cerevisiae deletion strains, locus YNL183C, strain NPR1, stronger effect = lower value)?
A: Its normalized growth is 0.921.

Q: What about the normalized growth (S. cerevisiae deletion strains, locus YNL209W, strain ssb2, stronger effect = lower value) of the same compound?
A: The normalized growth was 1.01.

Q: And the normalized growth (S. cerevisiae deletion strains, locus YNL233W, strain BNI4, stronger effect = lower value)?
A: The normalized growth was 1.02.

Q: And the normalized growth (S. cerevisiae deletion strains, locus YNL248C, strain rpa49, stronger effect = lower value)?
A: The normalized growth was 1.02.

Q: What about the normalized growth (S. cerevisiae deletion strains, locus YNL250W, strain rad50, stronger effect = lower value) of the same compound?
A: Its normalized growth is 0.978.

Q: What about the normalized growth (S. cerevisiae deletion strains, locus YNL271C, strain bni1, stronger effect = lower value) of the same compound?
A: Its normalized growth is 0.956.

Q: And the normalized growth (S. cerevisiae deletion strains, locus YNL298W, strain CLA4, stronger effect = lower value)?
A: Its normalized growth is 0.937.

Q: And the normalized growth (S. cerevisiae deletion strains, locus YNL307C, strain MCK1, stronger effect = lower value)?
A: The normalized growth was 0.979.

Q: And the normalized growth (S. cerevisiae deletion strains, locus YNL322C, strain KRE1 (second series), stronger effect = lower value)?
A: Its normalized growth is 0.981.

Q: What about the normalized growth (S. cerevisiae deletion strains, locus YNL322C, strain KRE1, stronger effect = lower value) of the same compound?
A: The normalized growth was 0.993.

Q: And the normalized growth (S. cerevisiae deletion strains, locus YNR049C, strain mso1, stronger effect = lower value)?
A: The normalized growth was 0.993.

Q: And the normalized growth (S. cerevisiae deletion strains, locus YNR052C, strain pop2, stronger effect = lower value)?
A: Its normalized growth is 0.971.

Q: And the normalized growth (S. cerevisiae deletion strains, locus YOL006C, strain TOP1, stronger effect = lower value)?
A: Its normalized growth is 0.931.

Q: What about the normalized growth (S. cerevisiae deletion strains, locus YOL012C, strain htz1) of the same compound?
A: Its normalized growth is 0.86.

Q: What about the normalized growth (S. cerevisiae deletion strains, locus YOL147C, strain pex11, stronger effect = lower value) of the same compound?
A: The normalized growth was 0.983.

Q: And the normalized growth (S. cerevisiae deletion strains, locus YOR001W, strain rrp6, stronger effect = lower value)?
A: The normalized growth was 0.947.

Q: And the normalized growth (S. cerevisiae deletion strains, locus YOR061W, strain CKA2, stronger effect = lower value)?
A: Its normalized growth is 0.977.

Q: And the normalized growth (S. cerevisiae deletion strains, locus YOR069W, strain VPS5, stronger effect = lower value)?
A: Its normalized growth is 0.989.

Q: And the normalized growth (S. cerevisiae deletion strains, locus YOR070C, strain gyp1, stronger effect = lower value)?
A: Its normalized growth is 1.

Q: And the normalized growth (S. cerevisiae deletion strains, locus YOR080W, strain dia2, stronger effect = lower value)?
A: Its normalized growth is 0.972.

Q: What about the normalized growth (S. cerevisiae deletion strains, locus YOR083W, strain WHI5, stronger effect = lower value) of the same compound?
A: Its normalized growth is 0.969.

Q: And the normalized growth (S. cerevisiae deletion strains, locus YOR106W, strain vam3, stronger effect = lower value)?
A: The normalized growth was 0.951.

Q: What about the normalized growth (S. cerevisiae deletion strains, locus YOR136W, strain idh2, stronger effect = lower value) of the same compound?
A: Its normalized growth is 1.

Q: What about the normalized growth (S. cerevisiae deletion strains, locus YOR144C, strain elg1, stronger effect = lower value) of the same compound?
A: Its normalized growth is 0.984.

Q: And the normalized growth (S. cerevisiae deletion strains, locus YOR184W, strain ser1, stronger effect = lower value)?
A: The normalized growth was 0.921.

Q: What about the normalized growth (S. cerevisiae deletion strains, locus YOR231W, strain MKK1, stronger effect = lower value) of the same compound?
A: Its normalized growth is 0.952.

Q: And the normalized growth (S. cerevisiae deletion strains, locus YOR265W, strain rbl2, stronger effect = lower value)?
A: Its normalized growth is 0.99.

Q: What about the normalized growth (S. cerevisiae deletion strains, locus YOR270C, strain vph1, stronger effect = lower value) of the same compound?
A: The normalized growth was 0.945.

Q: What about the normalized growth (S. cerevisiae deletion strains, locus YOR290C, strain snf2, stronger effect = lower value) of the same compound?
A: The normalized growth was 1.03.

Q: What about the normalized growth (S. cerevisiae deletion strains, locus YOR316C, strain cot1, stronger effect = lower value) of the same compound?
A: The normalized growth was 0.982.

Q: And the normalized growth (S. cerevisiae deletion strains, locus YPL051W, strain arl3, stronger effect = lower value)?
A: The normalized growth was 1.

Q: What about the normalized growth (S. cerevisiae deletion strains, locus YPL055C, strain LGE1, stronger effect = lower value) of the same compound?
A: Its normalized growth is 1.01.

Q: What about the normalized growth (S. cerevisiae deletion strains, locus YPL078C, strain atp4, stronger effect = lower value) of the same compound?
A: Its normalized growth is 0.931.

Q: And the normalized growth (S. cerevisiae deletion strains, locus YPL106C, strain sse1, stronger effect = lower value)?
A: Its normalized growth is 0.993.

Q: What about the normalized growth (S. cerevisiae deletion strains, locus YPL240C, strain hsp82, stronger effect = lower value) of the same compound?
A: The normalized growth was 1.01.

Q: What about the normalized growth (S. cerevisiae deletion strains, locus YPL241C, strain CIN2, stronger effect = lower value) of the same compound?
A: Its normalized growth is 0.993.

Q: And the normalized growth (S. cerevisiae deletion strains, locus YPL256C, strain CLN2, stronger effect = lower value)?
A: Its normalized growth is 0.936.

Q: What about the normalized growth (S. cerevisiae deletion strains, locus YPR119W, strain clb2, stronger effect = lower value) of the same compound?
A: Its normalized growth is 0.977.

Q: What about the normalized growth (S. cerevisiae deletion strains, locus YPR141C, strain kar3, stronger effect = lower value) of the same compound?
A: Its normalized growth is 0.97.

Q: And the normalized growth (S. cerevisiae deletion strains, locus YPR163C, strain tif3, stronger effect = lower value)?
A: The normalized growth was 0.981.

Q: And the normalized growth (S. cerevisiae deletion strains, locus YPR167C, strain met16, stronger effect = lower value)?
A: The normalized growth was 0.987.

Q: And the normalized growth (S. cerevisiae deletion strains, strain wtn01, stronger effect = lower value)?
A: Its normalized growth is 0.971.

Q: What about the normalized growth (S. cerevisiae strains, strain wild type, stronger effect = lower value) of the same compound?
A: The normalized growth was 0.994.
